The list is not random: actives were taken first. Their share in the collection is about 2.7%.
Env fusion inh – blocks HIV Env-driven cell-cell fusion; HeLa-JRFL Env/CEM21 cell fusion, luciferase; inhibition, % at 12.3 µM; 360,000 tested, 1.1% active; AID 651610;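 active = mean replicate inhibition score of at least 50 and every replicate individually at or above 50; inconclusive = only one of the two criteria met; inactive = mean below 50 and not all replicates reaching 50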
EWS-Fli block – inhibitors of EWS/Fli oncoprotein transcriptional activity | A673 NR0B1-luciferase reporter, viability-normalised | inhibition, % at 12.6 µM | 350,000 tested, 0.67% active | AID 651661;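 active = mean inhibition of at least 50% after viability correction, with every replicate also passing that limit; inconclusive = mean reaches 50% but only one of two replicates passes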;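 note: firefly luciferase signal divided by Alamar Blue viability fluorescence both relative to DMSO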
PGC1a acetyl inh – PGC1a acetylation modulation, inhibitor mode | 350,000 tested, 0.17% active | AID 651687 | inhibition, % at 15.6 µM | U2OS PGC1a acetylation, AlphaScreen anti-acetyl-lysine; with virally co-expressed GCN5 acetyltransferase;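 active = every replicate shows inhibition of at least 40%; inconclusive = mean inhibition at least 40% but some replicate below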
PAX8 reporter – lowers PAX8-driven luciferase in RMG-I cells | AID 652154 | 360,000 tested, 1.2% active | inhibition, % at 12.6 µM | RMG-I TPO-luciferase reporter, SteadyGlo, 24 h;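 active = mean replicate inhibition at least 60% with every replicate also reaching 60%; inconclusive = only one of the two criteria is met; inactive = mean below 60% and not all replicates reaching 60%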;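 note: luciferase light reporting Pax8 driven TPO promoter activity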
CFTR F508del cor – CFTR F508del correction in bronchial cells. 350,000 tested, 0.36% active. CFBE cells, YFP halide quenching; stimulated with forskolin plus potentiator P3; % fluorescence drop versus neutral controls. activity (quench increase), % at 7.58 µM;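 active = mean added fluorescence quench of at least 8% versus neutral control, with both replicates also reaching 8%; inconclusive = only one of the mean or replicate conditions met; inactive = mean below 8% and not both replicates reaching 8%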;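 note: cells transiently co-express mutant CFTR-F508del with the halide-sensitive YFP; corrector assay measuring rescue of mutant channel to the surface after 24 h compound exposure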
INS-1E GSIS act – GLuc luminescence reporter in INS-1E cells, primary screen for activators of glucose-dependent secretion of insulin | AID 743287 | INS-1E GLuc reporter insulin secretion, 2-3 h | activation, % at 16.6 µM | 370,000 tested, 0.61% active;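 active = lowest replicate activation of at least 40%, so every replicate reaches that level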
Numbers stand for hits; . = inactive; ? = inconclusive; / = not tested or not shown; [ ] = remark or other dose.

SMILES | Env fusion inh | EWS-Fli block | PGC1a acetyl inh | PAX8 reporter | CFTR F508del cor | INS-1E GSIS act
Cc1cc(C)c(C)c(S(=O)(=O)NCc2ccncc2)c1C | 57.1 | . | / | . | . | .
COC(=O)[C@@]12C[C@@H](CC(=O)NCc3ccc(OC)c(OC)c3)C(=O)N(CCc3ccc(OC)c(OC)c3)C1=CCC(C)(C)C2 | 67 | . | / | . | . | .
C[C@@H]1CCCCO[C@@H](CN(C)Cc2ccc(Cl)c(Cl)c2)[C@H](C)CN([C@@H](C)CO)C(=O)c2cc(NC(=O)Nc3ccccc3)ccc2O1 | . | . | . | 86 | . | .
C[C@@H]1CN([C@H](C)CO)C(=O)c2cc(NC(=O)Nc3ccc(F)cc3)ccc2O[C@@H]1CN(C)S(=O)(=O)c1ccc(Cl)cc1 | . | . | . | . | . | .
C[C@@H]1CN([C@@H](C)CO)C(=O)c2cc(NC(=O)Nc3cccc4ccccc34)ccc2O[C@@H]1CN(C)Cc1ccc(Cl)c(Cl)c1 | . | . | . | / | . | .
C[C@@H]1CN([C@H](C)CO)S(=O)(=O)c2ccc(Br)cc2O[C@@H]1CN(C)Cc1ccccc1 | . | . | . | . | . | .
Cc1ccc(S(=O)(=O)N[C@@H]2C=C[C@@H](CC(=O)N3CCC(Cc4ccccc4)CC3)O[C@@H]2CO)cc1 | 56[16.7 µM] | . | . | 90 | . | .
C[C@@H]1CN([C@H](C)CO)C(=O)Cc2cc(NC(=O)CCCCCC(=O)Nc3ccccc3N)ccc2O[C@@H]1CN(C)Cc1ccc(Cl)c(Cl)c1 | . | . | . | . | . | .
C[C@H]1CN([C@@H](C)CO)C(=O)Cc2cc(NS(=O)(=O)c3cccs3)ccc2O[C@@H]1CN(C)C(=O)Nc1ccccc1 | . | . | . | . | . | .
Nc1nonc1-n1nnc(C(=O)N/N=C/c2cccc(O)c2)c1CN1CCCC1 | . | . | / | . | . | .
Cc1cc(=O)n2c3c(c4c(cc13)c(CN(C)C)cc(=O)n4C)OC2 | . | ? | . | 104 | . | .
COc1ccc(CNc2nc3c(c(=O)n(Cc4ccc(F)cc4)c(=O)n3C)n2C)cc1 | . | / | . | 71.0 | / | .
Cc1noc(C)c1CSc1nc2sc(C)c(C)c2c(=O)n1-c1ccccc1 | / | / | . | / | / | /
C/C=C/c1ccc2c(c1)O[C@@H](CN(C)C(=O)C1CCC1)[C@H](C)CN([C@H](C)CO)S2(=O)=O | . | . | . | / | . | .
O=[N+]([O-])c1ccccc1Nc1c2ccccc2nc2ccccc12 | 62.0 | . | / | . | . | .
CCCCNC(=S)NNC(=O)c1c(Cl)c(C)nn1C | . | 71 | / | . | / | .
COc1ccc(NC(=O)N(C)C[C@H]2Oc3ccc(NC(=O)Nc4ccccc4)cc3C(=O)N([C@@H](C)CO)C[C@@H]2C)cc1 | / | . | . | . | . | .
NC(=O)N=Nc1c2[nH]c3ccccc3nc-2c2ccccc12 | . | . | . | . | 22.0 | .
O=C(OCc1cnc(Cl)s1)c1ccccc1Cl | / | / | . | / | / | /
C[C@H](CO)N1C[C@H](C)[C@H](CN(C)Cc2cccc(C(F)(F)F)c2)Oc2ncc(C#Cc3ccccc3)cc2C1=O | / | . | . | / | . | .
Cc1noc(C)c1NC(=O)Nc1cccc2c1O[C@H](CN(C)S(=O)(=O)c1cccs1)[C@@H](C)CN([C@@H](C)CO)C2=O | / | . | . | / | . | .
COc1ccc2c3c([nH]c2c1)[C@H](CO)N(C(=O)NC(C)C)CC31CN(C(=O)c2cnccn2)C1 | / | . | . | / | . | .
O=C1Nc2ccccc2N(C(=O)c2ccc3ccccc3c2)C1c1nc2ccccc2[nH]1 (configuration not stated) | . | . | / | . | . | 121
CCOc1ncccc1C(=O)NCc1ccc(C)cc1 | . | . | . | . | / | 45
COc1ccc(S(=O)(=O)N(C)C[C@H]2Oc3ccc(NC(=O)C4CCCCC4)cc3CC(=O)N([C@H](C)CO)C[C@@H]2C)cc1 | . | . | . | . | . | .
SMILES | Env fusion inh | EWS-Fli block | PGC1a acetyl inh | PAX8 reporter | CFTR F508del cor | INS-1E GSIS act
COc1ccc(OC)c(Nc2nc(N)nc(CCl)n2)c1 | . | ? | . | 118 | . | /
CO[C@H]1CN(C)C(=O)c2cc(NC(=O)C3CC3)ccc2OC[C@@H](C)N(Cc2cccnc2)C[C@@H]1C | / | . | / | . | . | .
COc1ccc(CCNC(N)=S)cc1OC | / | / | . | . | / | 53
C[C@@H]1CN([C@@H](C)CO)C(=O)c2cc(NC(=O)Nc3ccccc3)ccc2O[C@@H](C)CCCCO[C@H]1CN(C)Cc1ccc(Cl)c(Cl)c1 | . | . | . | 81 | . | .
C=C(C(=O)c1ccccc1)C(c1ccccc1)C(C)C(=O)c1ccccc1 (configuration not stated) | . | / | / | . | / | .
C[C@H](CO)N1C[C@H](C)[C@H](CN(C)S(=O)(=O)c2ccc(F)cc2)Oc2ncc(Br)cc2C1=O | . | . | . | . | . | .
COc1ccc(S(=O)(=O)NCCC(=O)NCc2ccc(F)cc2)cc1 | . | / | 80.1 | / | / | .
C[C@@H]1CCCCO[C@@H](CN(C)C(=O)C2CCCCC2)[C@H](C)CN([C@H](C)CO)C(=O)c2cc(NS(=O)(=O)c3ccc(Cl)cc3)ccc2O1 | . | . | . | 79.3 | . | .
C[C@@H]1CN([C@H](C)CO)C(=O)c2c(c3ccccc3n2C)-c2ccccc2CO[C@@H]1CN(C)S(=O)(=O)c1ccc(C(F)(F)F)cc1 | / | . | . | 92.6 | . | .
Cc1ccc(NC(=O)c2ccc([N+](=O)[O-])o2)c(C)c1 | . | . | . | . | . | .
CCc1nc(N2CCCCC2C)c2oc3ccccc3c2n1 (configuration not stated) | 75 | / | . | / | / | .
N#C[C@@H]1[C@@H](c2ccc(-c3ccc(F)cc3)cc2)[C@@H](CO)N1S(=O)(=O)Cc1ccccc1 | . | . | . | 69 | . | .
CN(C)C(=O)C[C@@H]1C[C@@H]2c3cc(NS(=O)(=O)c4ccc(F)cc4)ccc3O[C@@H]2[C@@H](CO)O1 | 70[16.7 µM] | . | . | . | . | .
CC(C)n1c(N)c(C#N)c2ccc([N+](=O)[O-])cc2c1=O | . | . | . | . | . | 103
O=C(NC[C@@H]1CC[C@@H]2[C@@H](CN2S(=O)(=O)c2ccccc2[N+](=O)[O-])O1)C1CCOCC1 | / | . | . | / | . | /
COCC(=O)N(C)C[C@H]1Oc2cc(C#CCC3CCCC3)ccc2S(=O)(=O)N([C@@H](C)CO)C[C@@H]1C | . | . | . | 73 | . | .
C[C@H](CO)N1C[C@H](C)[C@@H](CN(C)C(=O)Nc2cccc3ccccc23)Oc2ccc(NC(=O)Nc3ccc4c(c3)OCO4)cc2CC1=O | . | . | . | 73.5 | . | .
Cc1noc(C)c1S(=O)(=O)N(C)C[C@H]1Oc2ccc(NS(=O)(=O)c3ccccc3)cc2CC(=O)N([C@@H](C)CO)C[C@H]1C | . | . | . | . | . | .
COc1cccc(Cn2c(NCc3cccnc3)nc3c2c(=O)n(C)c(=O)n3C)c1 | / | / | 71.3 | / | / | /
COc1ccc(/C=N/NC(=O)CCn2cnc(-c3ccccc3)c2-c2ccccc2)cc1OC | . | 54.4 | . | . | / | .
Cc1nn(C)c(C(=O)Nc2ccn(Cc3c(F)c(F)cc(F)c3F)n2)c1[N+](=O)[O-] | . | / | . | / | / | .
COc1ccc(CCNC(=S)NCCc2ccc(OC)c(OC)c2)cc1OC | . | . | . | . | . | .
C[C@H](CO)N1C[C@H](C)[C@@H](CN(C)Cc2ccc(Oc3ccccc3)cc2)Oc2ccc(NC(=O)Cn3cnnn3)cc2CC1=O | . | . | . | . | . | .
CCCNC(=O)Nc1ccc2c(c1)OC[C@@H](C)N(C(=O)c1ccccc1F)C[C@@H](C)[C@@H](OC)CN(C)C2=O | / | . | . | . | . | .
CCOC(=O)N(C)c1c(CC)nc2c(OCc3cc(Cl)cc(Cl)c3)cccn12 | 56 | . | . | . | . | /

High-throughput results as filed in PubChem.
